Measurements as given in PubChem BioAssay AID651953 (The Scripps Research Institute Molecular Screening Center, 2012).
Among all 2,400 compounds or so, about 430 (18%) were called active. The list is a sample of the results. Values without a mark were called inactive. Rule as the data show it: active = activation above about 12%; inactive = the rest.

Experiment: nonspecific calcium signal increase, Ga16 cells – cell-based, fluorescence, counter-screen for TAAR1 antagonist project (AID 651953);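 also: 0% = vehicle wells and 100% = saturating stimulus response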
Settings: Ga16-expressing cells, agonist counterscreen, at 3 µM, hits give high values

Compound	activation
COc1ccc(-c2cc(C(=O)N(C)Cc3ccc(OC)c(OC)c3OC)c3ccccc3n2)cc1OC	7.43%
O=C(NCCN1CCOCC1)c1ccccc1N1C(=O)[C@@H]2Cc3c([nH]c4ccccc34)C(c3cccc(Cl)c3)N2C1=O (stereo not given in full)	6.37%
Cc1nc(N2CCN(c3ccccn3)CC2)c2c(C)c(C(=O)Nc3ccc(F)cc3)sc2n1	8.75%
O=S(=O)(c1cccs1)N1CCCc2nc(-c3ccc(Br)cc3)ccc21	5.49%
COc1cc(/C=C2/C(=O)ON=C2C)ccc1OCc1ccccc1F	12.4% (active)
CNC(=O)c1ccsc1NC(=O)c1ccc(S(=O)(=O)N2CCc3ccccc32)cc1	9.94%
Oc1ccccc1N1CCN(c2ncnc3sc(-c4ccccc4)cc23)CC1	6.72%
COc1ccc(-c2cc(C(=O)N(C)CC(=O)Nc3ccccc3Cl)c3ccccc3n2)cc1OC	7.25%
CC(=O)n1cc([C@H]2C=C(C(=O)N3CCOCC3)O[C@@H](OCc3ccc(CO)cc3)C2)c2ccccc21	8.38%
CN(c1ccccc1)S(=O)(=O)c1cc(C(=O)Nc2nc3ccccc3[nH]2)ccc1Cl	8.92%
CCNS(=O)(=O)c1ccc(CCC(=O)N2CCN(c3cc(Cl)ccc3C)CC2)cc1	11.5% (active)
O=C1c2ccccc2C(=O)N1CCC#Cc1ccc2cc(C3(O)CCCCC3)oc(=O)c2c1	12.9% (active)
CCCCNc1c(-c2cccc(Sc3ccc(OC)cc3)c2)nc2ccccn12	6.41%
CCOc1ccc(NC(=O)N2CC=C(n3c(=O)[nH]c4ccccc43)CC2)cc1	8.85%
COc1ccc(CCNC(=O)c2ccc(CS(=O)(=O)c3ccc(Br)cc3)o2)cc1OC	13.5% (active)
C=CCC[C@H](Cc1ccc(F)cc1)C(=O)OC[C@H](C)NC(=O)[C@H](CC=C)CC(=O)N(CCO)Cc1ccccc1	8.66%
CCN=C1SC(CC(=O)Nc2ccc(C)cc2)C(=O)N1CC (stereo not given)	9.6%
Cc1ccc2cccc(OCCCOc3ccccc3CO)c2n1	7.98%
CC/C(=N/Nc1ccccc1)c1cnnc(SC)n1	-1.08%
COc1ccc(CC(=O)Nc2c(C(N)=O)oc3ccccc23)cc1	6.51%
CCN1CCc2c(C#N)c(NCc3ccccc3)nc(NCCO)c2C1	4.39%
C[C@H](O)[C@@H]1C(=O)N2CCc3c([nH]c4c(-c5ccc6c(c5)OCO6)cccc34)[C@@H]2C[C@@H]1N(C)C(=O)c1ccco1	5.11%
CC(=O)c1ccccc1OCc1ccc(C(=O)c2ccccc2)cc1	6.62%
O=C(CN1CCCSc2ccccc21)N1CCN(S(=O)(=O)c2cccc(F)c2)CC1	8.97%
COc1ccc(OC)c2[nH]c(=O)c(CCNC(=O)C(=O)c3c[nH]c4ccccc34)cc12	9.04%
CSCCC(NC(=O)COc1ccccc1)C(=O)OCC(=O)c1cc2ccccc2o1 (stereo not given)	7.36%
Cc1ccccc1OCC(=O)Nc1ccc(N2CCN(C(=O)C(C)C)CC2)c(Cl)c1	11.8% (active)
Cn1c(C(=O)NCCc2ccsc2)cc2c(=O)n(C)c3ccccc3c21	6.98%
COC(=O)Cc1nnn2c1[C@H](C)[C@H](c1ccccc1Br)OCC2	9.39%
O=C(NCCN1CCOCC1)c1ccc(/C=C2\Sc3ccccc3N(Cc3ccc(F)cc3)C2=O)cc1	9.85%
